These results are taken from PubChem BioAssay (NCI).

The panel holds about 83,000 compounds, 20% with a hit somewhere; the sample as a whole holds those more often.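 Compound tested at a single concentration for 48 hours in 96-well plates; a percent growth value below 10 was scored as active.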 Values without a mark were called inactive. Active and inactive are the calls of the source.

This assay has as its system HOP-92 NSCLC. Kind of assay: NCI-60 one-dose screen, 48 h (100 = growth as untreated, 0 = no growth, -100 = all killed). The note with it: 10 µM. How it is done:
Growth inhibition of the HOP-92 human Non-Small Cell Lung tumor cell line is measured as a screen for anti-cancer activity. Cells are grown in 96 well plates and exposed to the test compound for 48 hours. Compounds are tested at a single concentration, which is 10^-5 M for most compounds. The reported endpoint is percent growth (GI% or GIPRCNT), where numbers from 0 - 100% represent growth inhibition, and numbers from -100% - 0 represent cell death. For example, a value of 40 represents 60% growth inhibition. A value of 0 means no net growth occurred over the course of the experiment. A value of -40 indicates 40% of cells at the beginning of the experiment died by the end of the experiment. A value of -100 means all cells are dead at the end of the experiment.
NCI-60 Human Tumor Cell Lines Screen was performed using the standard one-dose NCI protocol, which is described in more detail at https://dtp.cancer.gov/discovery_development/nci-60/default.htm.
Compounds with GIPRCNT values below 10 were considered active. Activity score was based on GIPRCNT using the following formula: […]
Score is 0 for GIPRCNT values of 100 or above, 50 for GIPRCNT values of 0, and 100 for GIPRCNT values of -100.
`COc1ccc(/C=C2\CCC3C(CCCC34OCCO4)C2=O)cc1` (stereo not given): the growth was 92.3%.

On to `N#Cc1ncc(-c2cc(F)ccc2F)c(NC2CCCCCC2)n1`, for which the growth is 65.2%.

For `COc1cc(/C=C2\C(=O)Nc3cc(C)c(O)cc32)cc(OC)c1OC`, the growth was 63.6%.

Consider `O=C/C=C/c1ccc([N+](=O)[O-])cc1Cl`, for which the growth is 95.1%.

For the molecule `CCCCCCCCCCCC(=O)NCCCN(C)C`, the growth was 45.5%.

For `Cc1cccc2c(Nc3ccc(NS(C)(=O)=O)cc3)c3ccc([N+](=O)[O-])cc3nc12`, the growth was -16.7% (active).

Take `N/C(=N\O)c1cn(C2OC(CO)C(O)C2O)c2ncnc(N)c12` (stereo not given): the growth is -6.61% (active).

Turning to `Cc1cc(C(C)(C)CC(C)(C)C)ccc1OCCOCC[N+](C)(C)Cc1ccccc1`, the growth was -72.5% (active).

`Oc1cc(O)c(Br)cc1Br`: the growth was 85.4%.

Consider `CN(C)c1ccc2cc(-c3cc4c(oc3=O)-c3ccccc3OC4O)c(=O)oc2c1` (stereo not given), for which the growth was -49.1% (active).

As to `COC(=O)[C@]12CC[C@@H](C)[C@H](C)[C@@H]1C1=CC[C@@H]3[C@@]4(C)CC(=O)[C@H](O)[C@@](C)(CO)[C@@H]4C(=O)C[C@@]3(C)[C@]1(C)CC2`, the growth is -22.5% (active).

As for `CC(=O)c1ccc(NCn2nc(-c3ccc(Cl)cc3)oc2=S)cc1`, the growth is 104%.

Take `C#CCNCCCN1C(=O)c2ccc3c4c(ccc(c24)C1=O)C(=O)N(CCCNCC#C)C3=O`: the growth is -26.3% (active).

Consider `O=c1oc2cc(OS(=O)(=O)C3CC3)ccc2c2c1CCCCCC2`, for which the growth is 85.2%.

As for `COc1ccc(C(C)=O)cc1N1C(=O)C2C(C1=O)C1(c3ccccc3)C(=O)C2(c2ccccc2)C(c2ccc(C)cc2)=C1c1ccc(C)cc1` (stereo not given), the growth was 49.6%.

In the case of `Cc1nc2cc(-n3c(-c4ccc(F)cc4)nc4ccccc4c3=O)ccc2n1Cc1ccccc1`, the growth is -15.6% (active).

For `COc1cccc2c1O/C(=C\c1ncc([N+](=O)[O-])n1C)C2=O`, the growth is -36.8% (active).

Turning to `CCOC(=O)[C@@H]1[C@H](c2ccccc2)[C@H]([N+](=O)[O-])[C@H](c2cn(-c3ccccc3)nc2C)N1Cc1ccccc1`, the growth is 69.8%.

For `COc1cccc(-c2nnc(COc3ccc(-c4nc5ccc(C)cc5[nH]4)cc3OC)o2)c1`, the growth is 74%.

Take `C#CCNCCN1C(=O)c2ccc3c4c(ccc(c24)C1=O)C(=O)N(CCNCC#C)C3=O`: the growth was 91.2%.

`COc1ccc2nc(/C=C/c3ccc(N(C)C)cc3)sc2c1`: the growth was 93.3%.

Take `CC(C)C[C@H](NC(=O)Cn1ccc(Nc2ccccc2)cc1=O)B(O)O`: the growth is 1.31% (active).

On to `CCC(CCNc1cc(OC)cc2cccnc12)CN1C(=O)c2ccccc2C1=O` (stereo not given), for which the growth was 93%.

In the case of `CCN(CC)CCOC(=O)c1ccc(NC(=O)Nc2cccc(Cl)c2)cc1`, the growth is 85.1%.

Consider `COc1ccc(NC(=O)CCn2cnc3c(cc(-c4ccccc4)n3-c3ccccc3)c2=O)cc1`, for which the growth was 69.1%.

On to `O=S(=O)(O)C1(O)CCCCC1`, for which the growth is 101%.

Consider `S=C(Cc1ccc(-c2ccccc2)cc1)N1CCOCC1`, for which the growth was 83.1%.

With `COc1cc2c3c(cccc3c1)C(=O)N(CCN1CCCC1)C2=O`, the growth is -8.44% (active).

On to `Nc1ccc(Sc2ccc3c4c2cccc4c(=O)n2c4ccccc4nc32)cc1`, for which the growth is 28.7%.

With `CCOC(=O)Cn1nnc(-c2ccc(OCc3ccccc3F)cc2)n1`, the growth is 75.5%.

With `CCOC(=O)c1c(O)c2cc(-c3ccccc3)nc(OCC)c2c(=O)n1C`, the growth was 51.7%.

Consider `Cc1cnc(C=O)c2cccc([N+](=O)[O-])c12`, for which the growth is 61.2%.

On to `CC(C)c1[nH]nc2c(NCc3ccc(-c4ccccn4)cc3)nc(SCCN(C)C)nc12`, for which the growth was -15.9% (active).

Consider `O=C(CCCC(=O)N/N=C/c1cc(Cl)ccc1O)N/N=C\c1cc(Cl)ccc1O`, for which the growth is 24.4%.

For `NC1CCC(Nc2nc(NCc3ccc(-c4ccco4)nc3)c3ncn(C4CCCC4)c3n2)CC1` (stereo not given), the growth is -16.3% (active).

Take `C=CCN1C(=O)/C(=C\c2ccc3c(c2)CCC3)SC1=S`: the growth is 91.5%.

Consider `O=C1CC[C@@H](C(=O)N[C@H]2CSSC[C@@H](C(=O)NCCc3ccccc3)NC(=O)[C@H](Cc3ccccc3)NC(=O)[C@@H]3CCCN3C(=O)[C@@H]3CCCN3C2=O)N1`, for which the growth was 94.6%.

For `FC(F)(F)c1ccc(-c2cnc(Cl)nc2NCc2cc(C(F)(F)F)cc(C(F)(F)F)c2)cc1`, the growth was -35.3% (active).

`COc1ccc2nc(C)cc(Nc3ccc(Cl)cc3)c2c1`: the growth is 156%.

As for `COc1ccc(S(=O)(=O)Nc2ccc(OCc3nnc(-c4ccc(Cl)cc4)o3)c(F)c2)cc1`, the growth is 60.6%.
